In the library only some 3.8% were active in any assay of this set; here they are far more common.
Sfp inh = Sfp phosphopantetheinyl transferase inhibition; Q9F4F7; Biochemical Sfp PPTase activity, qHTS; Potency, µM, inactives show largest response in the series, negative = inhibition, actives largely listed as inhibitors; actives 3.5% (n = 310,000); AID 1490;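 note: the enzyme is Sfp with the accession as filed and its product quenches rhodamine fluorescence; 0% = enzyme reaction without inhibitor and -100% = no enzyme wells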
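Step 1, compound plus 15 nM Sfp-PPTase, 15 min, room temperature. Step 2, add rhodamine-CoA (5 uM) and BHQ-2-YbbR (12.5 uM). Step 3, read 525/598 nm fluorescence at 0 and 30 min.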
VDR inh = vitamin D3 receptor (human) inhibition. P11473. VDR-SRC2-3 peptide fluorescence polarization, 2 h. Potency, µM, inactives show max response, negative = inhibition, most hits filed as inhibitors. actives 0.93% (n = 400,000); note: % is set by controls: 0 for no effect and ±100 for the full control effect
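Signal is fluorescence polarization, reporting how far test compounds block the interaction of VDR with the SRC2-3 coregulator peptide after a 2 h room-temperature incubation.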
GCN5L2 inh = inhibitors of human GCN5L2 histone acetyltransferase. GCN5L2 HAT assay, ThioGlo1 CoA-SH fluorescence. Q92830. Potency, µM (doses to about 58.9 µM), without a hit: top-dose activity change, negative = inhibition, hits mostly inhibitors. actives 0.21% (n = 390,000); note: % is set by controls: 0 for no effect and ±100 for the full control effect
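Free CoA generated was detected with ThioGlo1 (50uM) fluorescence at Ex340nm/Em540nm, read immediately and after 20 min at room temperature. Enzyme, 20 nM in HEPES pH 7.5 buffer, saw compounds 15 min before adding 75uM H3(1-25) peptide and 70uM acetyl-CoA.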
GLS inhibitor = blocks human kidney-isoform glutaminase activity; O94925; Potency, µM (doses to about 45.5 µM), without a hit: at the highest dose activity change, negative = inhibition, actives largely listed as inhibitors; actives 0.21% (n = 410,000); AID 624170; GLS enzymatic activity, qHTS titration; note: % is set by controls: 0 for no effect and ±100 for the full control effect
Target sequence (O94925 whole entry, looked up, canonical isoform): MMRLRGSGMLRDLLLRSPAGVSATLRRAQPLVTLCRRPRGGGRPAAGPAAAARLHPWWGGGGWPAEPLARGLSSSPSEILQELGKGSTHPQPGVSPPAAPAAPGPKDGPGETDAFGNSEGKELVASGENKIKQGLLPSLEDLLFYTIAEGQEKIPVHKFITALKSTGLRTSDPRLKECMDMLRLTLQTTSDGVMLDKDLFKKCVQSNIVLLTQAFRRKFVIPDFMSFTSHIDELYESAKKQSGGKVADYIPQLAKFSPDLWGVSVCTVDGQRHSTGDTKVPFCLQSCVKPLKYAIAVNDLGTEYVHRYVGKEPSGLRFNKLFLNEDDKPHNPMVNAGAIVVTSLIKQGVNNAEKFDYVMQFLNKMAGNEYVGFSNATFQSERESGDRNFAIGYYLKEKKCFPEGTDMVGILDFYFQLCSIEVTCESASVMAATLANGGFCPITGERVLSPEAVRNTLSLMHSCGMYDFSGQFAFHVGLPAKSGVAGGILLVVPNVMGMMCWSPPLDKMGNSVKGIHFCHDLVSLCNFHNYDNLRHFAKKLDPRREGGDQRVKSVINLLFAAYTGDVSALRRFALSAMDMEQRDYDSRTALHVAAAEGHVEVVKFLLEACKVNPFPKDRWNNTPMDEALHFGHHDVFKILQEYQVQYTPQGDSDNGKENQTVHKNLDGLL
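Enzyme dispensed in phosphate buffer (45 mM, pH 8.2, 0.02% Tween-20), compounds pinned in, then 1 mM L-glutamine solution and the glutamate oxidase–HRP–Amplex Red mix added; fluorescence read immediately and again after 30 min at room temperature.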
TrxR1 substrate = rat thioredoxin reductase 1 substrate activity | actives 0.01% (n = 390,000) | Potency, µM (highest dose often 114 µM), inactives show at the highest dose activity change, negative = substrate turnover | O89049 | purified TrxR1 substrate turnover, NADPH consumption readout; note: % is set by controls: 0 for no effect and ±100 for the full control effect; nearly all actives have a fitted effect of over 50% in size
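Rat TrxR1, dispensed at 90 nM, was prereduced with 400 uM NADPH (final) for 5 min at ~22 deg C, then incubated with compound 15 min before 400 uM selenite. A first-read NADPH fluorescence drop versus no-compound background flagged substrates.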
TrxR1 inh = rat TrxR1 inhibition; actives 1% (n = 390,000); recombinant rTrxR1, NADPH fluorescence consumption, selenite substrate; O89049; Potency, µM (titrated, usually from 114 µM), for the others: at the highest dose activity change, negative = inhibition, hits mostly inhibitors; note: % is set by controls: 0 for no effect and ±100 for the full control effect; nearly all actives have a fitted effect of over 65% in size
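Rat TrxR1 (90 nM in the dispensed reagent) was pre-reduced with 400 uM NADPH for 5 min at room temperature, then incubated with compound for 15 min. After 400 uM selenite was added, NADPH fluorescence (Ex 340/Em 450 nm) was followed for 8 min.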
VDR inh confirm = inhibits human vitamin D receptor, primary hit validation; shares compounds with VDR inh; VDR-coactivator inhibition assay, qHTS confirmation; Potency, µM, most hits filed as inhibitors; actives 89% (n = 840); AID 602199
VDR FP fluor = confirmation of human VDR-coactivator binding inhibitors, fluorescein label. shares compounds with VDR inh. VDR-coactivator binding, fluorescein fluorescence polarization. Potency, µM (series often up to 57.1 µM), for the others: at the highest dose activity change, negative = inhibition, hits mostly inhibitors. actives 48% (n = 840)
VDR bla reporter = confirmation of human vitamin D receptor inhibitors in reporter cells; shares compounds with VDR inh; VDR beta-lactamase reporter cells, FRET ratio; cells co-treated with VDR agonist LG190178; Potency, µM (highest dose often 46.1 µM), for inactives: at the top dose activity change, negative = inhibition, actives largely listed as inhibitors; actives 23% (n = 840); AID 602202; note: % is set by controls: 0 for no effect and ±100 for the full control effect
VDR viability = counter-screen for vitamin D receptor inhibitors: cytotoxicity | Potency, µM (titrated, usually from 48.3 µM), inactives show at the top dose activity change, negative = cytotoxicity, hits mostly cytotoxic | AID 602204 | shares compounds with VDR inh | actives 18% (n = 840) | cytotoxicity counter-screen, cell viability, qHTS;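 note: plate controls were DMSO for no effect and high-concentration cycloheximide for full effect; nearly all actives have a fitted effect of over 75% in size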
An asterisk follows results filed as active; u = inconclusive; x = no result given; [ ] = remark or other dose. Calls come from the whole dose curve; as a rule, active = well fitted curve in the direction sought with a large enough effect; inconclusive = small, poorly fitted or top-dose-only effect, or another doubt; inactive = no such curve, though single readings can be large; an effect the other way counts as inactive or inconclusive. Potency is the fitted concentration of half-maximal effect.

SMILES	Sfp inh	VDR inh	GCN5L2 inh	GLS inhibitor	TrxR1 substrate	TrxR1 inh	VDR inh confirm	VDR FP fluor	VDR bla reporter	VDR viability
O=[N+]([O-])c1c(NCCCO)cc(Sc2ccc(Cl)cc2)c2nonc12	-20%	u	4%	5%	-5%	2.8µM*	6.3*	7.1µM*	23µM*	u
COC(=O)CC1=NN(c2ccc(OC)cc2)C(=O)/C1=C\c1ccc(Cl)cc1	6%	40µM*	-23%	-10%	-4%[57.1 µM]	-40%	21*	u	-5%	-10%
O=C(NC1(O)C(=O)c2ccccc2C1=O)c1c(Cl)cccc1Cl	13%	u	1%	-10%	-7%	11%[57.1 µM]	4*	4µM*	7%	-4%
COc1ccc(/C=C/C(=O)c2ccc([N+](=O)[O-])o2)cc1OC	x	18µM*	-3%	-13%	-15%	14µM*	3.5*	3.5µM*	3.3µM*	17µM*
O=C(/C=C/c1ccccc1)c1ccccc1	u	18µM*	-8%	3%	-8%	u	16*	11µM*	26µM*	u
CCOC(=O)CN1C(=O)NC2(CCCc3ccccc32)C1=O (stereo not drawn)	5%	-16%	-3%	-11%	0%	2%	x	x	x	x
Cc1cc(-n2c(C)cc(C(=O)CSc3[nH]c(=O)cc(C(F)(F)F)c3C#N)c2C)no1	x	-7%	1%	1%	-2%	4%	x	x	x	x
CCc1oc2ccccc2c1C(=O)CCN1CCCCC1	u	u	-6%	10%	4%	0.11µM*	7.1*	4µM*	-11%	2%
Cc1ccc2scc(N3CCN(c4ccc(F)cc4)CC3)c(=O)c2c1	x	4%	-12%	20%	-3%[57.1 µM]	0%[57.1 µM]	x	x	x	x
O=C1C(=O)N(CCN2CCOCC2)C(c2ccc(F)cc2)/C1=C(/O)c1ccc(S(=O)(=O)N2CCOCC2)cc1 (stereo not drawn)	9%	14%	-12%	28%	-6%	-41%[0.0914 µM]	x	x	x	x
Cc1ccc(OCCN2CCN(C(=O)CCC(=O)Nc3nnc(CC(C)C)s3)CC2)cc1	-1%	-8%	-10%	-3%	5%	13%	x	x	x	x
COc1ccc(NC(=S)N2CCN(C(=O)C3CCCO3)CC2)cc1 (stereo not drawn)	9%	-5%	-1%	0%	-12%	u	x	x	x	x
COc1ccc(N2C(=O)CSC2c2ccc(F)cc2)cc1 (stereo not drawn)	-2%	-4%	-9%	5%	7%	24%	x	x	x	x
Cc1[nH]c2ccccc2c1/C=N/Nc1ccccn1	u	x	-12%	x	x	x	x	x	x	x
CCOc1cc(/C=C/C(=O)c2ccc(OC)c(CN3CCOCC3)c2)cc(Br)c1O	-1%	-20%	-9%	4%	-12%	-34%	x	x	x	x
COc1ccccc1NC(c1cccnc1)c1ccc2cccnc2c1O (stereo not drawn)	20µM*	50µM*	-1%	26%	-6%	0.71µM*	9.5*	u	-12%	-7%
O=C(CSc1ccc2ccccc2c1)Nn1cnnc1	-11%	14%	-2%	11%	14%[57.1 µM]	15%[57.1 µM]	x	x	x	x
N#CC1=C(N)C(C#N)(C#N)C(c2cccnc2)C2CN(C(=O)OCc3ccccc3)CC=C12 (stereo not drawn)	-1%	20µM*	-6%	-7%	2%	u	12*	u	6%	-8%
CCOc1cc(/C=C2/C(=O)ON=C2C)ccc1OCc1ccc(F)cc1	50µM*	79µM*	-1%	-5%	2%[57.1 µM]	u	u	157%	-5%	-34%
CCN(CC)S(=O)(=O)c1cc(NC(=O)c2ccc3c(c2)NC(=O)C(C)S3)ccc1C (stereo not drawn)	x	79µM*	-15%	-21%	-2%	1%	21*	u	u	u
O=C(/C=C/c1c(F)cccc1Cl)c1ccc(F)cc1	u	45µM*	21%	-4%	4%	u	11*	8.9µM*	29%	-17%
COc1ccc2cc(CN(CCc3ccccc3)Cc3nnnn3Cc3ccco3)c(=O)[nH]c2c1	-26%	-13%	2%	16%	10%	u	x	x	x	x
O=C1OC(NC(=O)c2ccccc2)C(n2cc(CO)nn2)=C1Cl (stereo not drawn)	4µM*	40µM*	-6%	75%	9%[57.1 µM]	10µM*	u	u	10%	24%
CCN(CC)C(=O)C1CC(=O)N(c2ccc(OC)cc2)C1c1ccc(OC)cc1 (stereo not drawn)	-7%	-10%	0%	10%	5%	14%	x	x	x	x
CC(=O)c1ccc(N=C2C(=O)Nc3ccccc32)cc1	19%	4µM*	-1%	4%	-5%	2%	3.4*	3.5µM*	16%	-7%
SMILES	Sfp inh	VDR inh	GCN5L2 inh	GLS inhibitor	TrxR1 substrate	TrxR1 inh	VDR inh confirm	VDR FP fluor	VDR bla reporter	VDR viability
CCCOc1ccc(/C(O)=C2/C(=O)C(=O)N(CCN(C)C)C2c2ccc(O)c(OC)c2)cc1 (stereo not drawn)	8%	27%	-3%	12%	-7%[57.1 µM]	-15%	x	x	x	x
CC1=NNC(=O)/C1=C\c1cn(-c2ccccc2)nc1-c1ccc(Cl)cc1	7%	13µM*	u	-3%	-10%	-15%	u	11µM*	u	21µM*
Cc1ccc(C(=O)Nc2onc3c2CCCC3)cc1	x	-6%	-14%	3%	-4%	14%	x	x	x	x
COc1ccc(S(=O)(=O)Nc2cc(SCC(=O)O)c(O)c3ccccc23)cc1	7.1µM*	u	73%	u	-6%	-25%	16*	14µM*	u	u
O=C(NCCOc1ccccc1)C1Nc2ccc(OC(F)(F)F)cc2C2C=CCC12 (stereo not drawn)	x	-11%	x	-3%	-2%	15%	x	x	x	x
O=C(/C=C/c1cccc(Cl)c1)c1nc2ccccc2[nH]1	u	45µM*	-17%	8%	0%	u	8.4*	u	u	u

Screening data (PubChem)
